Among all 5,500 compounds or so, about 2,000 (36%) were called active. Another 18% or so got no clear call; they are omitted. Cut-off read from the data, not from the text of the source: active = normalized growth mostly below about 0.91 (no sharp cut-off); inconclusive = no clear call, values can overlap the other calls; inactive = mostly above about 0.92. Some of the results follow.
Assay: chemical genetic growth profiling, strain panel (AID 1159580);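 note: tested at 20 µM; growth read once vehicle control cultures reached saturation at 30 °C; 1 = growth at the plate median or of vehicle wells; lower values mean less growth of the strain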
Details: S. cerevisiae deletion strains, growth OD

Measured: normalized growth

COc1cc(N)c(Cl)cc1C(=O)NC1CCN(Cc2ccccc2)CC1
inactive: locus YAL013W, strain DEP1, stronger effect = lower value 0.997 | locus YAL021C, strain ccr4, stronger effect = lower value 1 | locus YAL026C, strain drs2, stronger effect = lower value 1 | locus YAL030W, strain snc1, stronger effect = lower value 1 | locus YBL061C, strain skt5, stronger effect = lower value 0.997 | locus YBR009C, strain hhf1, stronger effect = lower value 0.999 | locus YBR021W, strain FUR4, stronger effect = lower value 1.07 | locus YBR023C, strain chs3, stronger effect = lower value 0.995 | locus YBR171W, strain sec66, stronger effect = lower value 0.999 | locus YBR229C, strain ROT2, stronger effect = lower value 0.988 | locus YBR231C, strain swc5, stronger effect = lower value 1 | locus YBR279W, strain paf1, stronger effect = lower value 0.999 | locus YCL011C, strain gbp2, stronger effect = lower value 0.994 | locus YCL016C, strain dcc1, stronger effect = lower value 1 | locus YCL029C, strain bik1, stronger effect = lower value 0.962 | locus YCL061C, strain MRC1, stronger effect = lower value 0.984 | locus YCL069W, strain vba3, stronger effect = lower value 0.993 | locus YCR088W, strain abp1, stronger effect = lower value 0.993 | locus YDL005C, strain med2, stronger effect = lower value 0.996 | locus YDL035C, strain GPR1, stronger effect = lower value 1 | locus YDL040C, strain nat1, stronger effect = lower value 0.992 | locus YDL074C, strain BRE1, stronger effect = lower value 0.97 | locus YDL101C, strain DUN1, stronger effect = lower value 0.981 | locus YDL134C, strain PPH21, stronger effect = lower value 0.999 | locus YDL185W, strain tfp1, stronger effect = lower value 0.954 | locus YDL192W, strain arf1, stronger effect = lower value 0.992 | locus YDR001C, strain nth1, stronger effect = lower value 0.999 | locus YDR069C, strain doa4, stronger effect = lower value 0.992 | locus YDR101C, strain arx1, stronger effect = lower value 0.982 | locus YDR137W, strain rgp1, stronger effect = lower value 1.01 | locus YDR150W, strain NUM1, stronger effect = lower value 0.987 | locus YDR159W, strain sac3, stronger effect = lower value 1 | locus YDR162C, strain NBP2, stronger effect = lower value 0.996 | locus YDR195W, strain ref2 0.986 | locus YDR297W, strain sur2, stronger effect = lower value 0.994 | locus YDR318W, strain mcm21, stronger effect = lower value 0.981 | locus YDR334W, strain swr1, stronger effect = lower value 0.998 | locus YDR335W, strain msn5, stronger effect = lower value 0.986 | locus YDR388W, stronger effect = lower value 0.993 | locus YDR392W, strain spt3, stronger effect = lower value 0.995 | locus YDR502C, strain sam2, stronger effect = lower value 1.01 | locus YEL003W, strain gim4, stronger effect = lower value 0.999 | locus YEL037C, strain rad23, stronger effect = lower value 0.996 | locus YEL061C, strain CIN8 (second series), stronger effect = lower value 0.998 | locus YEL061C, strain CIN8, stronger effect = lower value 0.995 | locus YER015W, strain faa2, stronger effect = lower value 1 | locus YER016W, strain bim1, stronger effect = lower value 0.994 | locus YER110C, stronger effect = lower value 0.995 | locus YER111C, strain swi4, stronger effect = lower value 0.991 | locus YER155C, strain BEM2 (second series), stronger effect = lower value 0.988 | locus YER155C, strain BEM2, stronger effect = lower value 0.982 | locus YER167W, strain BCK2, stronger effect = lower value 0.996 | locus YFR010W, strain ubp6, stronger effect = lower value 0.999 | locus YGL078C, strain dbp3, stronger effect = lower value 0.996 | locus YGL086W, strain mad1, stronger effect = lower value 1 | locus YGL167C, strain pmr1, stronger effect = lower value 1 | locus YGL173C, strain kem1, stronger effect = lower value 0.998 | locus YGL227W, strain vid30, stronger effect = lower value 0.998 | locus YGL240W, strain doc1, stronger effect = lower value 0.997 | locus YGL248W, strain PDE1, stronger effect = lower value 1 | locus YGL253W, strain hxk2, stronger effect = lower value 0.992 | locus YGR078C, strain PAC10, stronger effect = lower value 0.982 | locus YGR135W, strain pre9, stronger effect = lower value 0.998 | locus YGR229C, strain SMI1, stronger effect = lower value 1.02 | locus YGR252W, strain gcn5, stronger effect = lower value 1.15 | locus YHR013C, strain ard1, stronger effect = lower value 0.996 | locus YHR027C, strain rpn1, stronger effect = lower value 1 | locus YHR030C, strain SLT2, stronger effect = lower value 0.996 | locus YHR079C, strain IRE1 (second series), stronger effect = lower value 0.977 | locus YHR094C, strain hxt1, stronger effect = lower value 0.974 | locus YHR129C, strain ARP1, stronger effect = lower value 0.993 | locus YHR142W, strain chs7, stronger effect = lower value 0.993 | locus YHR200W, strain rpn10, stronger effect = lower value 0.989 | locus YIL066C, strain RNR3, stronger effect = lower value 0.98 | locus YIL073C, strain SPO22, stronger effect = lower value 0.997 | locus YIL125W, strain kgd1, stronger effect = lower value 0.997 | locus YIR030C, strain dcg1, stronger effect = lower value 0.988 | locus YJL092W, strain hpr5, stronger effect = lower value 0.987 | locus YJL095W, strain BCK1 (second series), stronger effect = lower value 0.998 | locus YJL095W, strain BCK1, stronger effect = lower value 0.999 | locus YJL115W, strain asf1, stronger effect = lower value 0.987 | locus YJL129C, strain trk1, stronger effect = lower value 0.992 | locus YJL134W, strain LCB3, stronger effect = lower value 0.998 | locus YJL154C, strain vps35, stronger effect = lower value 1 | locus YJL164C, strain tpk1, stronger effect = lower value 1 | locus YJL166W, strain qcr8, stronger effect = lower value 0.996 | locus YJL168C, strain set2, stronger effect = lower value 0.99 | locus YJL187C, strain SWE1 (second series), stronger effect = lower value 0.966 | locus YJL187C, strain SWE1, stronger effect = lower value 0.99

— PubChem BioAssay AID1159580 (chemical genetic matrix, 2015)
